KB-3-1 cytotox – KB-3-1 parental cell cytotoxicity; AID 1347075; Potency, µM (top dose mostly 46.1 µM), most hits filed as cytotoxic; 400,000 tested, 1.4% active; KB-3-1 viability, CellTiter-Glo ATP luminescence, 72 h; note: potency is the fitted concentration of half-maximal effect; nearly all actives have a fitted effect of over 60% in size
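Using CellTiter-Glo luminescence, growth of non-resistant KB-3-1 adenocarcinoma cells is assessed 72 h after pin-tool compound addition at 37 °C. Normalized responses across the concentration series yield fitted curves.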
KB-V1 cytotox – kills drug-selected multidrug resistant KB-V1 cells; KB-V1 MDR cells viability, CellTiter-Glo, 72 h; Potency, µM (highest dose often 46.1 µM), actives largely listed as cytotoxic; 400,000 tested, 3.4% active; AID 1347076; note: potency is the fitted concentration of half-maximal effect; nearly all actives have a fitted effect of over 60% in size
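Following 72 h at 37 degrees C with compound, KB-V1 cell viability was read by CellTiter-Glo luminescence, medium being phenol-red-free DMEM plus 10% FBS; concentration-response parameters came from normalized, curve-fitted qHTS data.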
IL-1B inflam inh – inhibitors of inflammasome signaling (IL-1 beta secretion) | THP-1 LPS/ATP IL-1B secretion, AlphaLISA, 16 h; stronger effect = lower value | activity change, % at 57.5 µM | 360,000 tested, 4.7% active | AID 743279; in the data active = activity change below about -50%; inconclusive = mostly about -30% to -49%
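THP-1 cells pretreated 1 hr with compounds (up to 57.5 uM final), then stimulated with LPS (250 ng/mL final) plus ATP (1.25 mM final); secreted IL-1B measured by AlphaLISA after 16 hr, decreased signal indicating inhibition.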
HT1080 IDH1KD tx – kills HT-1080 cells with IDH1 knockdown. HT-1080 IDH1 knockdown viability, ATP luminescence, 48 h. Potency, µM (top dose mostly 46.1 µM), without a hit: at the highest dose activity, negative = toxicity, most hits filed as cytotoxic. 360,000 tested, 2% active. AID 686971;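 note: potency is the fitted concentration of half-maximal effect; 0% = DMSO wells and -100% = cell-free medium wells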
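Assay cells: HT-1080 with IDH1 knockdown, 750 per well, RPMI/5% FBS. Exposure: 48 h at 37 °C following 2 h pre-incubation. Read: CellTiter-Glo luminescence; fitted concentration-response, curve class assigned.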
HT1080NT lethal – kills 2HG-producing HT-1080-NT fibrosarcoma cells. Potency, µM (top dose mostly 46.1 µM), without a hit: at the top dose activity, negative = less viability, usual class: cytotoxic. 360,000 tested, 1.6% active. HT-1080-NT fibrosarcoma viability, CellTiter-Glo ATP luminescence, 48 h;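 note: NT is the 2HG producing partner of a matched IDH1 knockdown line; potency is the fitted concentration of half-maximal effect; 0% = DMSO-treated cells and -100% = media-only wells without cells; nearly all actives have a fitted effect of over 55% in size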
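Read-out is CellTiter-Glo luminescence after 10 minutes at room temperature, following 48 hours' compound treatment of HT-1080-NT cells (750 cells/well, RPMI, 5% FBS, 37 degrees C).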
An asterisk follows results filed as active; i = inactive; u = inconclusive; x = no result given. Hits are enriched below; roughly 8.8% of the tested compounds scored in any of these assays. Unless noted, calls come from the whole dose curve; as a rule, active = well fitted curve in the direction sought with a large enough effect; inconclusive = small, poorly fitted or top-dose-only effect, or another doubt; inactive = no such curve, though single readings can be large; an effect the other way counts as inactive or inconclusive. Unless noted, % is set by controls: 0 for no effect and ±100 for the full control effect.

SMILES | KB-3-1 cytotox | KB-V1 cytotox | IL-1B inflam inh | HT1080 IDH1KD tx | HT1080NT lethal
O=C(N/N=C\c1ccc(COc2ccc([N+](=O)[O-])cc2)o1)c1cccc(Cl)c1 | i | i | -25.3 | -26.2% | -18.1%
O=C(CSc1ncnc2c1nnn2Cc1ccccc1)NC1CCCCC1 | i | i | -94.8* | 7.3% | 1.8%
Nc1c(C(=O)NCCN2CCOCC2)c2nc3ccccc3nc2n1-c1ccccc1 | i | u | -52.4* | -0.5% | -1.8%
OCCn1c(-c2ccc(F)cc2)csc1=Nc1ccccc1 | u | i | -52.7* | -8.5% | -3.0%
Cc1nc(N2CCN(C)CC2)c2c3c(sc2n1)CCCC3 | i | i | u | -8.0% | -16.0%
O=Cc1cc([N+](=O)[O-])ccc1N1CCN(Cc2ccc3c(c2)OCO3)CC1 | u | i | -63.8* | -9.9% | -0.8%
Cc1cc(=O)n2nc(N3CCC(C(=O)NCCCOC(C)C)CC3)sc2n1 | i | u | x | x | x
COc1ccc(-c2ccc(-c3cc(=O)oc4cc(OC)c(OC)c(OC)c34)cc2)cc1 | i | i | 39.5 | 13.3% | 4.4%
C[C@@H]1CN([C@@H](C)CO)C(=O)c2cc(C#CC3CCCCC3)cnc2O[C@@H]1CN(C)S(=O)(=O)c1ccc(F)cc1 | i | u | -52.7* | -28.5% | -29.3%
O=S(=O)(/C=C/C=C/S(=O)(=O)c1ccccc1)c1ccccc1 | 6.51µM* | i | -101.4* | 1.3µM* | u
COc1ccc(OCCCCn2c(-c3ccc(Cl)cc3)nc3ccccc3c2=O)cc1 | i | i | x | x | x
CNC(C)C#Cc1ccc2oc3cc(C)c(C)cc3c(=O)c2c1 (configuration not stated) | u | i | -63.9* | -25.4% | -19.4%
CC(OC(=O)c1cc2sccc2n1C)C(=O)NCc1ccco1 (configuration not stated) | i | i | 6.1 | 0.0% | 19.2%
COCCNc1nc(Oc2ccc(NC(C)=O)cc2)c2sc(-c3ccccc3)cc2n1 | i | i | u | -6.1% | u
Cc1ccc(C)c(OCCC(=O)Nc2cc(S(=O)(=O)N3CCCCC3)ccc2C)c1 | i | i | -24.9 | -16.7% | -15.8%
COc1ccc(CC(=O)Nc2cccc(S(=O)(=O)N3CCCCCC3)c2)cc1OC | 2.91µM* | 1.84µM* | -3.6 | -20.8% | -16.2%
COc1ccc(NC(=O)Cc2ccc(C)cc2)cc1S(=O)(=O)N1CCCCC1 | i | u | -21.3 | -13.7% | -0.8%
OC(c1ccc(Cl)c(F)c1)c1ncc(-c2ccccc2F)[nH]1 (configuration not stated) | i | i | 46.1 | u | u
CCCCn1cnc2cc(C)c(C)cc21 | i | i | -8.8 | -1.8% | -7.9%
Cc1ccc(C(=O)n2nc(C#N)c(C#N)c2N)cc1 | i | i | 30.2 | 6.4% | 14.9%
CCOc1ccccc1NC(=O)Cn1c(=O)n(Cc2ccccc2)c(=O)c2cccnc21 | i | i | x | x | x
OCCn1c(-c2ccc3c(c2)OCO3)csc1=Nc1ccccc1 | u | i | -62.5* | -25.6% | -3.6%
CCOc1ccc(N)c(SSc2cc(OCC)ccc2N)c1 | i | i | 0.0 | u | u
Cc1ccc2c(C)c(C(=O)N3CCN(c4cnccn4)CC3)oc2c1C | x | x | -62.9* | -8.3% | 1.9%
O=c1oc2ccc3ccccc3c2cc1-c1nnc(Nc2ccc(Cl)cc2Cl)s1 | i | i | x | x | x
SMILES | KB-3-1 cytotox | KB-V1 cytotox | IL-1B inflam inh | HT1080 IDH1KD tx | HT1080NT lethal
CCNC(=O)C1(C)CCCN(C(=O)c2cc3ccccc3s2)C1 (configuration not stated) | i | i | -7.0 | 8.1% | 22.7%
Cc1cccc(N2CCN(C(=O)Nc3cn(CC(C)C)c(=O)c4ccccc34)CC2)c1C | i | i | x | x | x
O=C1c2ccccc2C(=O)N1CCCc1c[nH]c2ccc(Cl)cc12 | u | 20.6µM* | -20.3 | -29.3% | -0.8%
Cc1sc2ncnc(NCc3ccccc3)c2c1C | 23.1µM* | u | -67.8* | -24.7% | -29.0%
C[C@@H]1CN([C@@H](C)CO)S(=O)(=O)c2ccc(Br)cc2O[C@H]1CN(C)C(=O)Nc1ccc(C(F)(F)F)cc1 | u | i | -14.0 | u | u
O=C1/C(=C\c2cccc(O)c2O)SC(=S)N1Cc1ccccc1 | u | u | -97.6* | u | u
CCNc1nc(Oc2ccc(C#N)cc2)cc(C(F)(F)F)n1 | 18.4µM* | 3.26µM* | -57.5* | -10.9% | -14.3%
CCOc1ccc2[nH]c(=O)c(CN(Cc3ccc(F)cc3)C(=O)c3ccco3)cc2c1 | 16.4µM* | 14.6µM* | -20.8 | 23.1µM* | u
Nc1c(-c2ccccc2)c(CSc2nc3ccccc3[nH]2)nn1-c1cccc(Cl)c1 | 23.1µM* | u | 11.6 | -9.7% | -14.3%
CC(=O)Nc1ccc(S(=O)(=O)Nc2nccc(/C=C/c3ccc(Cl)cc3)n2)cc1 | i | i | -19.2 | 6.3% | -0.6%
Cn1nc(-c2ccccc2F)c2cc(C(=O)N3CCN(c4ccccc4F)CC3)sc21 | u | 5.17µM* | x | x | x
O=C(Nc1cccc(S(=O)(=O)C(F)F)c1)c1ccc(S(=O)(=O)N2CCOCC2)cc1 | i | i | -19.1 | -7.1% | -14.5%
CN(C)CCCN(C(=O)CCc1ccccc1)c1nc2ccc(Br)cc2s1 | u | 23.1µM* | -102.1* | u | 18.4µM*
CC(=O)N1c2c(cc(Br)cc2S(=O)(=O)N2CCN(c3cccc(Cl)c3)CC2)CC1C (configuration not stated) | i | i | x | x | x
CCN1CCN(C(=O)c2ccc(Cl)c(S(=O)(=O)N3CCCCC3)c2)CC1 | x | x | -7.2 | -6.9% | -3.3%
Cc1[nH]nc2ncc(C(=O)c3ccccc3O)cc12 | i | i | -50.8* | u | 1.4%
O=c1c2sc3nc(N4CCOCC4)c4c(c3c2ncn1-c1ccccc1)CCCC4 | i | u | -60.3* | -2.8% | -8.8%
CC(OC(=O)c1cc2sccc2n1C)C(=O)NCc1ccc(F)cc1 (configuration not stated) | i | u | -0.1 | u | -18.7%
CC(=O)N1c2ccccc2C2CCCC[C@H]21 (some centres not stated) | i | i | 31.2 | 7.0% | 4.9%
Cc1cc(F)cc(-c2cc(C(=O)NCc3ccco3)[nH]n2)c1 | i | i | u | 0.1% | 2.5%
CN(C)c1cc[n+](CC(=O)Nc2cc(C(F)(F)F)ccc2Cl)cc1 | i | i | u | u | u
CCCN(CCC)C(=S)NC(=O)c1ccc(Cl)cc1Cl | i | u | 30.2 | 2.51µM* | 3.16µM*
